The panel holds about 83,000 compounds, 20% with a hit somewhere; the sample as a whole holds those more often.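 Step 1: grow cells in 96-well plates. Step 2: add test compound at a single concentration. Step 3: incubate 48 h. Step 4: record percent growth.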 A number with no mark means an inactive call. Calls of active or inactive are those of the source. Rule for the calls: active = growth percent below 10; inactive = the rest.
System: HL-60(TB) leukemia
Experiment: NCI-60 one-dose screen, 48 h (100 = growth as untreated, 0 = no growth, -100 = all killed)
Details: 10 µM unless noted

| SMILES | growth |
| --- | --- |
| CC1=Cc2ccccc2OC12C=Cc1ccccc1O2 (stereo not given) | 106% |
| CCCCCCCn1cc2c(N[C@H](C)c3ccccc3)ncnc2n1 | 117% |
| O=C(CN1C(=O)/C(=C/c2ccccc2)SC1=S)N1CCOCC1 | 89.1% |
| O=C1Nc2cc(Cl)ccc2/C1=C\c1ccc(OCc2ccc([N+](=O)[O-])cc2)cc1 | 96.9% |
| O=C1c2c(c3c4cccnc4[nH]c3c3ccc4ccccc4c23)C(=O)N1CCN1CCOCC1 | 42.2% |
| NC(N)=Nc1ccc(Oc2cccc(Nc3cccc(C(F)(F)F)c3)c2)cn1 | -64.4% (active) |
| CCCCCCNC(=O)Oc1ccc(/C(=C(/C)c2ccc(Cl)cc2)c2ccc(OCCN3CCCCCC3)cc2)cc1 | 32.4% |
| C#Cc1cc(OC)c(C(=O)Nc2ccc(F)cc2C(=O)Nc2cccc(S(=O)(=O)C(F)(F)F)c2)cn1 | -51.6% (active) |
| CC(=NNc1ncnc2ccccc12)c1ccc(S(C)(=O)=O)cc1 | 98.9% |
| O=C(Nc1ccc(N=Cc2c(O)[nH]c3ccccc23)cc1)Nc1nccs1 | 42% |
| Cc1ccc(Cc2cnc(NC(=O)/C(C#N)=C/c3ccc(-c4ccc(Cl)cc4)o3)s2)cc1 | 88.5% |
| NS(=O)(=O)c1ccc(Nc2cc(-c3ccccc3)nc(SCC(=O)c3ccccc3)n2)cc1 | 106% |
| CC(c1ccccc1)N1CSc2nc3ncncc3n2C1 (stereo not given) | 17.4% |
| CC(C)=CCc1c(O)c(CC=C(C)C)c2c(c1O)C(=O)C1=C[C@@H]3C[C@H]4C(C)(C)O[C@@](C/C=C(\C)C(=O)O)(C3=O)[C@@]14O2 | -14.1% (active) |
| COc1ccc(C(=NNS(=O)(=O)c2ccc(C)cc2)c2ccccc2)cc1OC | 96.9% |
| CCC(=C(c1ccc(OCCN2CCCCCC2)cc1)c1ccc(OCCN2CCCCCC2)cc1)c1ccc(Cl)cc1 | -38.8% (active) |
| COc1cc(-c2nc3ccc(-c4nnc(SCC(=O)Nc5ccc(C(C)=O)cc5)o4)cc3[nH]2)cc(OC)c1OC | 104% |
| Cc1ccc(-c2nn(-c3ccccc3)cc2/C=C/C(=O)c2ccc(NC(=O)CCCCCCC(=O)NO)cc2)cc1 | 109% |
| CCC(=C(c1ccc(OCCN(C)C)cc1)c1ccc(OCCN(C)C)cc1)c1ccc(Cl)cc1 | -59.5% (active) |
| O=C(O)c1ccc(-n2cc(CNc3ccc(Cl)cc3)c(-c3ccc(F)cc3)n2)cc1 | 111% |

| SMILES | growth |
| --- | --- |
| Cc1ccc(-c2cc(-c3cccc4ccccc34)n3c(n2)nc2ccccc23)cc1 | 7.27% (active) |
| C=CCn1c(SCC(=O)Nc2ccc(OC)cc2)nnc1-c1ccc(Cl)cc1 | 78% |
| CCN1CCN(c2ccc(NC(=O)Nc3ccc4c(ccn4-c4ccnc(C(=O)NC)c4)c3)cc2C(F)(F)F)CC1 | 96.6% |
| COc1ccc(S(=O)(=O)NCCCNc2nccc(-c3cn(C(C)(C)C)nc3-c3ccc(Cl)c(OC)c3)n2)cc1 | 124% |
| Cc1cc(C(=O)Nc2ccc(SC#N)cc2)c(C)o1 | 47.7% |
| CN(C)C(=O)C1=NC(CO)C(=O)N(c2ccc(Cl)cc2)N1 (stereo not given) | 110% |
| Cc1cc(C)c(N2C(=O)CC(Nc3ccc(Cl)cc3Cl)C2=O)c(C)c1 (stereo not given) | 100% |
| O=c1[nH]c(CNc2ccc(NCc3c(-c4ccccc4)no[n+]3[O-])cc2)nc2c1cnn2-c1ccccc1 | 63.1% |
| COc1cc2cc(Oc3ccc(NC(=O)c4cccc(C(F)(F)F)c4)cc3)c(C)nc2cc1OCCN(C)C | 97.2% |
| CS(=O)(=O)c1ccc(-n2cc(/C=N/O)c(-c3ccccc3)n2)cc1 | -45.8% (active) |
| NC(N)=Nc1ccc(Oc2cccc(Nc3ccc(Cl)c(C(F)(F)F)c3)c2)cc1 | 1.32% (active) |
| CN1CCN(Cc2ccc(NC(=O)c3cncc(C#Cc4cnc5ccc(NCCCO)nn45)c3)cc2C(F)(F)F)CC1 | -8.59% (active) |
| COc1cc(OC)c(S(N)(=O)=O)cc1C(=O)/C=C/c1ccc(C)cc1 | 6.73% (active) |
| Oc1ccc(CSc2nnc(-c3ccncc3)o2)c2cccnc12 | 8.26% (active) |
| COc1cccc(N2CCN(C3=C(Cl)C(=O)c4ncccc4C3=O)CC2)c1 | 9.82% (active) |
| C#CCN(C)CCCOc1ccc(NCc2ccc(C(=O)NO)cc2)cc1Cl | 12% |
| COc1cc(-c2nc(-c3ccccc3)[nH]c2-c2ccnc(NCCCNS(=O)(=O)c3cccc(F)c3)n2)ccc1F | 94.8% |
| CCOC(=O)Nc1cccc(-n2cnc3cc(-c4ccc(O)cc4)ccc32)c1 | 2.92% (active) |
| NCCNC(=O)c1cccc(COc2ccccc2NC(=O)c2cc(Br)c(Br)[nH]2)c1 | 69.5% |
| CN(C)c1ccc(/C=C2\Cc3c(F)ccc(Br)c3C2=O)cc1 | 79.6% |
